# Screens: PubChem, National Center for Advancing Translational Sciences (NCATS)
# This is a sample that favours compounds with a hit; in the whole collection about 16% have one here.
# miR-21 act: qHTS Assay for Modulators of miRNAs and/orActivators of miR-21 | HeLa miR-21 FLuc reporter, luciferase, 48 h | 340,000 tested, under 10 active | Potency, µM (top dose mostly 38.3 µM), inactives show at the top dose activity change, positive = activation, most hits filed as activators;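 also: % of control where 0% means no effect; miR-21 action dims this reporter so a rising signal means less miR-21 action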
#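 Compounds were titrated across several concentrations (up to approximately 40 uM) and incubated 48 hours with HeLa miR-21-FLuc reporter cells (miR-21 target sequence downstream of FLuc, endogenous miR-21). Readout was firefly luciferase luminescence after lytic detection reagent.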
# uPA surface inh: qHTS for Inhibitors of Cell Surface uPA Generation | cell surface uPA generation assay, qHTS | Potency, µM (titrated, usually from 38.3 µM), for inactives: at the highest dose activity change, negative = inhibition, usual class: inhibitors | 330,000 tested, 0.31% active; active = well fitted inhibition curve with a large enough effect; inconclusive = small, poorly fitted or top-dose-only effect; inactive = no such curve, though single readings can be large or run the other way; tested in mouse RAW 264.7 cells; also: potency is read from the fitted curve at half-maximal effect; % is scaled to controls: 0 for no effect and ±100 for the full control effect; nearly all actives have a fitted effect of over 55% in size
# TDP1 block: qHTS Assay for Inhibitors of Tyrosyl-DNA Phosphodiesterase (TDP1). recombinant TDP1, AlphaScreen DNA substrate cleavage. Tyrosyl-DNA phosphodiesterase 1 (Homo sapiens), Q9NUW8. AID 485290, 2010. 350,000 tested, 0.28% active. Potency, µM (series often up to 130 µM), for inactives: at the highest dose activity change, negative = inhibition, hits mostly inhibitors; also: potency is read from the fitted curve at half-maximal effect; % is scaled to controls: 0 for no effect and ±100 for the full control effect; nearly all actives have a fitted effect of over 40% in size
# Target sequence (Q9NUW8 whole entry, looked up): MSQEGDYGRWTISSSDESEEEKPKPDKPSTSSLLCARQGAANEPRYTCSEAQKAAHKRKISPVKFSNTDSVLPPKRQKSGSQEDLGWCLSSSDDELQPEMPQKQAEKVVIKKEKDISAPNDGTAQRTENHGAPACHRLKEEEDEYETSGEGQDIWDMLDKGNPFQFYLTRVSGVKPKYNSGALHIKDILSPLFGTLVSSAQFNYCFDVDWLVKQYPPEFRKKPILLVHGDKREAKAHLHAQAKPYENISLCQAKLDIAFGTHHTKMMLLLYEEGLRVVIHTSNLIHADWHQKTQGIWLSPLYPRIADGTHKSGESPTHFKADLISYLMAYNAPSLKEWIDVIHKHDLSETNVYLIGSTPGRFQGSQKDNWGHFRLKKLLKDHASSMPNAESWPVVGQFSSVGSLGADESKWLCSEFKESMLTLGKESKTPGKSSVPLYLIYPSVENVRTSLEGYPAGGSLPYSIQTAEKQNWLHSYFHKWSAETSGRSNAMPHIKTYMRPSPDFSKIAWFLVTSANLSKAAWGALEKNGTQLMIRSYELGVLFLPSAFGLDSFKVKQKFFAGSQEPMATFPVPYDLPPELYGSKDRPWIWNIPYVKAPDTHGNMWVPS
#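 Compounds were preincubated with Tdp1 (1 nM final) for 15 min at room temperature before substrate (15 nM final) started a 5 min reaction; beads (10 ug/ml final) were then added for 10 min before AlphaScreen detection.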
# DT40 TDP1 CPT: qHTS for Inhibitors of human tyrosyl-DNA phosphodiesterase 1 (TDP1): qHTS in cells in presence of CPT; chicken DT40 Tdp1-/-;hTDP1 cells + 20 nM CPT, ATP luminescence, 48 h; Potency, µM (doses to about 46.2 µM), for the others: at the top dose activity change, negative = growth inhibition, actives largely listed as inhibitors; AID 686979, 2013; 420,000 tested, 12% active; also: potency is read from the fitted curve at half-maximal effect; % is scaled to controls: 0 for no effect and ±100 for the full control effect; nearly all actives have a fitted effect of over 55% in size
#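 Chicken DT40 Tdp1-/- cells stably complemented with human TDP1 were seeded at 400 cells/well in medium containing 20 nM camptothecin, exposed to pin-transferred compounds, and grown at 37 °C for at least 48 hr. Viability was read as ATP luminescence.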
# DT40 TDP1 no CPT: qHTS for Inhibitors of human tyrosyl-DNA phosphodiesterase 1 (TDP1): qHTS in cells in absence of CPT. DT40 Tdp1-/- hTDP1 cells, no CPT, ATP luminescence, 48 h. Potency, µM (highest dose often 46.2 µM), for the others: at the highest dose activity change, negative = growth inhibition, most hits filed as inhibitors. 420,000 tested, 15% active. AID 686978, 2013; also: potency is read from the fitted curve at half-maximal effect; % is scaled to controls: 0 for no effect and ±100 for the full control effect; nearly all actives have a fitted effect of over 55% in size
#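 Compound effects on proliferation are scored in DT40 Tdp1-/-;hTDP1 cells in the absence of CPT. ATP levels (CellTiter-Glo luminescence) are recorded after a ≥48 hr, 37 °C incubation.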
# Numbers without * were called inactive; ? = inconclusive; nt = no result shown; [ ] = another dose, or the depositor's remark. Unless noted, calls follow the shape of the dose curve; as a rule, active = well fitted curve in the direction sought with a large enough effect; inconclusive = small, poorly fitted or top-dose-only effect, or another doubt; inactive = no such curve, though single readings can be large; an effect the other way counts as inactive or inconclusive.
SMILES,miR-21 act,uPA surface inh,TDP1 block,DT40 TDP1 CPT,DT40 TDP1 no CPT
CC(=O)Nc1ccc(NC2=C/C(=N/S(=O)(=O)c3cccs3)c3ccccc3C2=O)cc1,?,-12.3%,5.8%,13µM*,10.3µM*
O=C(/C(=C/O)N=Nc1cccc(C(F)(F)F)c1)c1ccccc1,-8.0%,-1.0%,-2.6%,?,?
CC(C)CCNC(=O)C(CC(C)C)NC(=O)C1OC1C(=O)O (stereo unspecified),nt,nt,12.1%,nt,nt
CCCn1c(SC(C(=O)Nc2cc(C)ccc2OC)c2ccccc2)nc2ccccc2c1=O (stereo unspecified),-0.7%,-0.4%,7.9%,18.4µM*,14.6µM*
COc1cc(C(=O)OCC(=O)Nc2ccc(S(=O)(=O)NC3=NCCCCC3)cc2)cc(OC)c1OC,nt,2.8%,1.2%,-28.9%,?
CC(C)[C@@H](C)/C=C/[C@@H](C)[C@H]1CC[C@H]2/C(=C/C=C3\C[C@@H](O)CC[C@@H]3C)CCC[C@]12C,nt,nt,nt,?,16.8µM*
CN(C)CCCn1cc(C2=C(c3c[nH]c4ccccc34)C(=O)NC2=O)c2ccccc21,nt,nt,20.7%,-121.7%,23.7µM*
CN1CCN(CCOc2ccc(Cl)c(Cl)c2)CC1,-11.5%,0.7%,-2.7%,16.4µM*,?
COc1cccc2sc3ccc(C#CC4(N)CCCCC4)cc3c(=O)c12,-36.2%,-28.7%,nt,16.4µM*,14.6µM*
Cn1cc(C2=C(c3cn(CCCSC(=N)N)c4ccccc34)C(=O)NC2=O)c2ccccc21,nt,nt,27.2%,0.631µM*,0.708µM*
COc1cc2c(cc1OC)CN(C(=O)c1cccc([N+](=O)[O-])c1)CC2,4.6%,-0.6%,5.6%,25.9µM*,?
Cc1cccc(C)c1NC(=O)C[n+]1cc(-c2ccccc2)n2c1CCC2,0.2%,6.4%,-1.2%,1.0%,-4.3%
Cc1cc(C)c2nc(N3CCN(C)CC3)c(C#N)cc2c1,-8.8%,1.1%,-3.2%,-19.2%,?
COc1ccc(-n2c(C)cc(C(=O)COC(=O)Cn3cnc4ccccc43)c2C)cc1,0.0%,-3.8%,7.8%,15.8µM*,17.8µM*
COc1cc(NC(=O)c2cccs2)c(C(=O)OCC(=O)c2cc(C)n(-c3ccccc3)c2C)cc1OC,-3.8%,4.2%,5.1%,?,20.6µM*
Cc1ccc(SCCc2ccc(C)nc2)cc1,-21.1%,-20.2%,-5.5%,-2.6%,-20.7%
CCCn1c2ccc(C)cc2c2n[nH]c(=S)nc21,-11.1%,-6.8%,nt,?,14.6µM*
OCCC1CN(CC#Cc2ccccc2)CCN1Cc1ccccc1F (stereo unspecified),-1.9%,6.4%,3.7%,-4.5%,?
NNC(=O)c1sccc1OCc1cccc(C(F)(F)F)c1,0.1%,-2.1%,2.6%,20.6µM*,?
C[C@@H]1CN([C@H](C)CO)S(=O)(=O)c2ccc(C#Cc3ccccc3F)cc2O[C@@H]1CN(C)C(=O)Cc1ccccc1,nt,nt,nt,14.6µM*,13µM*
O=C(Oc1ccc2c(=O)c(Cl)coc2c1)c1cccnc1,0.1%,-0.8%,1.0%,-6.0%,-0.8%
O=C(CCC1CCCN(C(=O)Cc2cccc(F)c2)C1)N1CCN(c2ccccn2)CC1 (stereo unspecified),-64.9%,-0.9%,0.0%,-2.4%,-19.7%
CN1CCN(Cc2nc3c(c(=O)n(C)c(=O)n3C)n2CCCc2ccccc2)CC1,-3.5%,-0.8%,-1.0%,-8.1%,-13.7%
Cc1cc(C)c(S(=O)(=O)N2CCC(n3c(C(F)(F)F)nc4cccnc43)CC2)c(C)c1,0.0%,nt,7.9%,?,?
COCCn1c(SCc2cc(C(C)=O)ccc2OC)nc2cc(Cl)ccc2c1=O,-9.2%,2.3%,2.7%,8.1%,1.3%
SMILES,miR-21 act,uPA surface inh,TDP1 block,DT40 TDP1 CPT,DT40 TDP1 no CPT
Cc1c(C(=O)N(C)C(C)C)sc2ncnc(NCCCN3CCOCC3)c12,nt,nt,nt,-0.7%[9.04 µM],0.0%
COc1ccc(C(CC(=O)c2ccc(C)cc2)Sc2ccccc2N)cc1 (stereo unspecified),nt,nt,nt,23.1µM*,?
Cc1ccc(Nc2nc(N)nc(CN3CCN(c4ccccc4)CC3)n2)cc1Cl,-1.2%,-10.2%,7.7%,?,18.4µM*
COC(=O)C(C)n1cnc2c(nnn2-c2ccc(C)cc2)c1=O (stereo unspecified),-11.4%,?,nt,-27.1%,-6.4%
O=C(NNC(=O)C12CC3CC(CC(C3)C1)C2)c1ccccn1,11.3%,3.5%,7.1%,4.11µM*,5.17µM*
COc1ccc(NS(=O)(=O)c2cc([N+](=O)[O-])ccc2N/N=C/c2c(C)[nH]c3ccccc23)cc1,nt,3.4%,nt,?,23.1µM*
O=C(CCN=C1NS(=O)(=O)c2ccccc21)OCc1nnc(-c2ccccc2)o1,nt,1.7%,-0.5%,14.7%,0.3%
Cc1ccc(C(=O)N2CCCC(CCC(=O)N3CCN(c4ccccn4)CC3)C2)cc1 (stereo unspecified),23.2%,11.1%,10.2%,?,?
CCOC(=O)c1ccc(N2CCN(c3cc(C)ccc3C)CC2)c(NC(=O)Nc2ccc(Cl)cc2)c1,22.9%,nt,2.6%,4.61µM*,4.61µM*
COc1cccc(C(=O)Oc2c(Sc3ccc(C)cc3)c(C)nn2C(C)(C)C)c1OC,?,nt,-2.9%,16.4µM*,23.1µM*
CCOc1ccc2[nH]c(SCC(=O)OC)c([N+](=O)[O-])c2c1,-1.2%,-1.0%,-1.2%,6.51µM*,4.61µM*
O=C(NC1CC2CCCC(C1)N2C(=O)Nc1ccc(Cl)c(C(F)(F)F)c1)C1CC1 (stereo unspecified),-5.6%,-8.5%,-6.0%,?,16.4µM*
CCCCC#CC1C=CC(Oc2cc(OC)c(OC)c(OC)c2)C(COC(=O)OCC)O1 (stereo unspecified),nt,nt,2.6%[21 µM],nt,nt
Cc1ccc(C(=O)NCc2ccc(F)cc2)cc1NC(=O)c1nsc2ccccc12,-0.9%,nt,2.7%,?,23.1µM*
COC(=O)COc1cccc(-n2cnnn2)c1,-1.9%,nt,-2.9%,13.4%,3.4%
CC(C)Cn1nc(NC(=O)c2ccco2)c2cc3ccccc3nc21,17.3%,-2.5%,8.2%,14.6µM*,13µM*
Cc1ccc(NC(=O)C(=O)NCC(c2cccnc2)N2CCN(Cc3ccccc3)CC2)cc1C (stereo unspecified),-31.8%,nt,6.5%,16.4µM*,16.4µM*
CC(C)NS(=O)(=O)c1ccc(OCC(=O)N2CCCC2)cc1,-6.8%,-0.4%,4.2%,-9.1%,-15.4%
CCCCC[C@@H](C)N1C[C@@H](COCc2ccccc2)Oc2cc(N3CC[C@@H](O)C3)ccc2S1(=O)=O,nt,nt,nt,?,16.4µM*
O=C(C[C@H]1C/C=C\C[C@@H](Cc2ccc(F)cc2)C(=O)OC[C@H]2CCCN2C1=O)N[C@H](CO)Cc1ccccc1,nt,12.3%,-0.6%,?,?
CCOC(=O)c1cc(C#N)c(N2CCN(C(=O)c3ccccc3)CC2)nc1C(F)(F)F,1.6%,1.8%,2.6%,-27.7%,?
COc1ccc(C(=O)N2CCN(c3nc4cc(C)cc(C)c4cc3C#N)CC2)cc1,nt,nt,nt,?,18.4µM*
O=C(NCc1ccccc1)c1ccc(NC(=O)c2nsc3ccccc23)cc1,-35.9%,nt,2.7%,?,?
Cc1cc(C)n(-c2cccc3cccnc23)n1,0.9%,nt,6.5%,-1.8%,-12.6%
O=C(C[n+]1ccccc1)N/N=C/c1ccco1,1.4%,2.4%,0.0%,6.8%,15.1%
CCOC(=O)c1c(NC(=O)COC(=O)Cn2cnc3ccccc32)sc2c1CCC(C)C2 (stereo unspecified),-14.2%,0.6%,7.1%,23.7%,?
